Assay results from the supplement of paper PMC9262897, “Low-cost anti-mycobacterial drug discovery using engineered E. coli” (Nature Communications, 2022).
Structures can show the parent of a compound that is named as a salt. ± gives the standard deviation of the averaged measurements.

What follows are compounds tested on E. coli TESEC Mtb Asd (assay: growth (OD600 after 10 h); higher = more growth (less inhibition)). Conditions: arabinose induction (level): Low; compound 0.1 mM; raw OD600 reference: median of DMSO wells 0.417, cell-free background 0.041.
Experimental: (§1)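 TESEC E. coli strains in which the native enzyme is deleted and replaced by arabinose-inducible Mtb Asd, DapB, CysH or TrpD, each grown in its selective medium. Strains were screened against the Prestwick library at 0.1 mM and 1% DMSO in 384-well format at low and high arabinose induction. Growth is read as OD600 after 10 h in triplicate.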

| Compound | growth |
| --- | --- |
| CSc1ccc2c(c1)C(N1CCN(C)CC1)Cc1ccccc1S2 (centres undefined) [Methiothepin maleate] | 0.0503 ± 0.0057 |
| N[C@@H]1CONC1=O [D-cycloserine] | 0.354 ± 0.081 |
| Clc1ccc(COC(Cn2ccnc2)c2ccc(Cl)cc2Cl)c(Cl)c1 (centres undefined) [Miconazole] | 0.0481 ± 0.0013 |
| CC(C)OC(=O)CCC/C=C\C[C@@H]1[C@@H](CC[C@@H](O)CCc2ccccc2)[C@H](O)C[C@@H]1O [Latanoprost] | 0.05293 ± 0.00021 |
| CC(NCCc1ccc(O)cc1)C(O)c1ccc(O)cc1 (centres undefined) [Ritodrine hydrochloride] | 0.348 ± 0.055 |

The compounds below were run on E. coli TESEC Mtb DapB in the same assay as above. Conditions: arabinose induction (level): High; compound 0.1 mM; raw OD600 reference: median of DMSO wells […], cell-free background 0.041.
Experimental: as §1

| Compound | growth |
| --- | --- |
| CN(C)CCc1c[nH]c2ccc(Cn3cncn3)cc12 [Rizatriptan benzoate] | 0.193 ± 0.0065 |
| COc1ccc(CCN(C)CCCC(C#N)(c2ccc(OC)c(OC)c2)C(C)C)cc1OC (centres undefined) [Verapamil hydrochloride] | 0.177 ± 0.017 |
| CC1=C(/C=C/C(C)=C/C=C/C(C)=C\C(=O)O)C(C)(C)CCC1 [Isotretinoin] | 0.185 ± 0.018 |
| CCCOc1cc(N)ccc1C(=O)OCCN(CC)CC [Propoxycaine hydrochloride] | 0.225 ± 0.0078 |
| CO/N=C(\C(=O)N[C@@H]1C(=O)N2C(C(=O)O)=C(COC(C)=O)CS[C@H]12)c1csc(N)n1 [Cefotaxime sodium salt] | 0.0632 ± 0.014 |
| Clc1ccc(Cn2c(CN3CCCC3)nc3ccccc32)cc1 [Clemizole hydrochloride] | 0.156 ± 0.027 |
| COc1ccccc1N1CCN(CCCCNC(=O)c2ccc3ccccc3c2)CC1 | 0.188 ± 0.017 |
| CC[C@H](c1ccc(O)cc1)[C@@H](CC)c1ccc(O)cc1 [Hexestrol] | 0.0653 ± 0.019 |
| Cc1cc(N)c2ccccc2[n+]1CCCCCCCCCC[n+]1c(C)cc(N)c2ccccc21 [Dequalinium dichloride] | 0.0601 ± 0.004 |
| Clc1ccc(Nc2nnc(Cc3ccncc3)c3ccccc23)cc1 [Vatalanib] | 0.203 ± 0.081 |
| NNc1nncc2ccccc12 [Hydralazine hydrochloride] | 0.19 ± 0.0027 |
| NC(Cc1cc(I)c(Oc2cc(I)c(O)c(I)c2)c(I)c1)C(=O)O (centres undefined) [Thyroxine (L)] | 0.206 ± 0.008 |
| Cc1onc(-c2c(F)cccc2Cl)c1C(=O)N[C@@H]1C(=O)N2[C@@H]1SC(C)(C)[C@@H]2C(=O)O [Flucloxacillin sodium] | 0.196 ± 0.0025 |
| C[C@H](N[C@@H](CCc1ccccc1)C(=O)O)C(=O)N1CCC[C@H]1C(=O)O [Enalaprilat dihydrate] | 0.21 ± 0.013 |
| COCCOC(=O)C1=C(C)NC(C)=C(C(=O)OC/C=C/c2ccccc2)C1c1cccc([N+](=O)[O-])c1 (centres undefined) [Cilnidipine] | 0.169 ± 0.0093 |
| CCCNCC(O)COc1ccccc1C(=O)CCc1ccccc1 (centres undefined) [Propafenone hydrochloride] | 0.173 ± 0.01 |
| Cn1nnc2c(C(N)=O)ncn2c1=O [Temozolomide] | 0.194 ± 0.02 |
| CCc1nn(CCCN2CCN(c3cccc(Cl)c3)CC2)c(=O)n1CCOc1ccccc1 [Nefazodone HCl] | 0.05113 ± 0.00049 |
| CC(=O)OCC(=O)[C@@]12OC3(CCCC3)O[C@@H]1C[C@H]1[C@@H]3CCC4=CC(=O)C=C[C@]4(C)[C@@]3(F)[C@@H](O)C[C@@]12C [Amcinonide] | 0.222 ± 0.043 |
| COc1ccccc1O [Guaiacol] | 0.19 ± 0.008 |

| Compound | growth |
| --- | --- |
| C(=C\c1ccccc1)/CN1CCN(C(c2ccccc2)c2ccccc2)CC1 [Cinnarizine] | 0.205 ± 0.011 |
| CCN(CC)C(C)CN1c2ccccc2Sc2ccccc21 (centres undefined) [Ethopropazine hydrochloride] | 0.2149 ± 0.0019 |
| CC(CCc1ccccc1)NCC(O)c1ccc(O)c(C(N)=O)c1 (centres undefined) [Labetalol hydrochloride] | 0.186 ± 0.0091 |
| CN(Cc1cnc2nc(N)nc(N)c2n1)c1ccc(C(=O)N[C@@H](CCC(=O)O)C(=O)O)cc1 [Methotrexate] | 0.2 ± 0.0058 |
| NS(=O)(=O)c1cc2c(cc1Cl)NC(CC1CCCC1)NS2(=O)=O (centres undefined) [Cyclopenthiazide] | 0.212 ± 0.0077 |
| CC1(C)NC(=O)N(c2ccc([N+](=O)[O-])c(C(F)(F)F)c2)C1=O [Nilutamide] | 0.194 ± 0.012 |
| CC(=O)O[C@H]1C[C@@H]2CC[C@@H]3[C@H](CC[C@@]4(C)[C@H]3C[C@H]([N+]3(C)CCCCC3)[C@@H]4OC(C)=O)[C@@]2(C)C[C@@H]1N1CCCCC1 [Vecuronium bromide] | 0.172 ± 0.019 |
| Clc1ccc(C(Cn2ccnc2)OCc2csc3c(Cl)cccc23)c(Cl)c1 (centres undefined) [Sertaconazole nitrate] | 0.0687 ± 0.0033 |
| Cn1c(=O)c2c(ncn2C)n(C)c1=O [Caffeine] | 0.192 ± 0.01 |
| C[N+]1(C)CCC(OC(=O)C(O)(c2ccccc2)C2CCCC2)C1 (centres undefined) [Glycopyrrolate] | 0.194 ± 0.025 |
| Clc1cccc(Cl)c1NC1=NCCN1 [Clonidine hydrochloride] | 0.195 ± 0.012 |
| Cc1cc(O)c(C(=O)N[C@@H](C(=O)N[C@@H]2C(=O)N3C(C(=O)O)=C(CSc4nnnn4C)CS[C@H]23)c2ccc(O)cc2)cn1 [Cefpiramide] | 0.214 ± 0.007 |
| C#C[C@]1(O)CC[C@H]2[C@@H]3CCC4=C(CCC(=O)C4)[C@H]3CC[C@@]21C [Norethynodrel] | 0.149 ± 0.0054 |
| Nc1ccc(O)c(C(=O)O)c1 [Mesalamine] | 0.195 ± 0.024 |
| CSc1ccc2c(c1)C(N1CCN(C)CC1)Cc1ccccc1S2 (centres undefined) [Methiothepin maleate] | 0.0514 ± 0.00083 |
| N[C@@H]1CONC1=O [D-cycloserine] | 0.2176 ± 0.0016 |
| Clc1ccc(COC(Cn2ccnc2)c2ccc(Cl)cc2Cl)c(Cl)c1 (centres undefined) [Miconazole] | 0.0949 ± 0.0049 |
| CC(C)OC(=O)CCC/C=C\C[C@@H]1[C@@H](CC[C@@H](O)CCc2ccccc2)[C@H](O)C[C@@H]1O [Latanoprost] | 0.0594 ± 0.0031 |
| CC(NCCc1ccc(O)cc1)C(O)c1ccc(O)cc1 (centres undefined) [Ritodrine hydrochloride] | 0.179 ± 0.0043 |
